# Assay outcomes from PubChem BioAssay.
# An excerpt weighted towards active compounds, which were near 19% of everything screened.
# KB-3-1 cytotox = kills parental KB-3-1 adenocarcinoma cells; KB-3-1 viability, CellTiter-Glo ATP luminescence, 72 h; Potency, µM (doses to about 46.1 µM), hits mostly cytotoxic; 400,000 tested, 1.4% active; AID 1347075; note: nearly all actives have a fitted effect of over 60% in size
#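 Using CellTiter-Glo luminescence, growth of non-resistant KB-3-1 adenocarcinoma cells is assessed 72 h after pin-tool compound addition at 37 °C. Normalized responses across the concentration series yield fitted curves.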
# HT1080 IDH1KD tx = HT-1080 IDH1 knockdown cell toxicity (counter line). HT-1080 IDH1 knockdown viability, ATP luminescence, 48 h. 360,000 tested, 2% active. Potency, µM (series often up to 46.1 µM), actives largely listed as cytotoxic
#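 Viability of IDH1-knockdown HT-1080 fibrosarcoma cells was assessed by CellTiter-Glo after 48 h at 37 °C with titrated compound; concentration-effect curves were classified by fit quality and response size.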
# HT1080-NT tox = kills 2HG-producing HT-1080-NT fibrosarcoma cells. HT-1080-NT fibrosarcoma viability, CellTiter-Glo ATP luminescence, 48 h. Potency, µM (highest dose often 46.1 µM), actives largely listed as cytotoxic. 360,000 tested, 1.6% active. AID 686970;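 note: NT is the 2HG producing partner of a matched IDH1 knockdown line; nearly all actives have a fitted effect of over 55% in size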
#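 HT-1080-NT fibrosarcoma cells (2HG-overproducing), 750 cells/well in RPMI with 5% FBS, dosed after 2 h and incubated 48 h at 37C. CellTiter-Glo luminescence normalized to DMSO and no-cell wells; concentration-response curves fitted and classed.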
# DT40 TDP1 no CPT = qHTS for Inhibitors of human tyrosyl-DNA phosphodiesterase 1 (TDP1): qHTS in cells in absence of CPT; Potency, µM (titrated, usually from 46.2 µM), usual class: inhibitors; DT40 Tdp1-/- hTDP1 cells, no CPT, ATP luminescence, 48 h; AID 686978, 2013; 420,000 tested, 15% active; note: nearly all actives have a fitted effect of over 55% in size
#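 No-CPT arm: Tdp1-/-;hTDP1 DT40 cells (400/well) plus compounds, incubated ≥48 hr at 37 °C. Readout CellTiter-Glo luminescence.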
# TDP1 cell CPT = DT40-hTDP1 cell growth loss with CPT. chicken DT40 Tdp1-/-;hTDP1 cells + 20 nM CPT, ATP luminescence, 48 h. Potency, µM (titrated, usually from 46.2 µM), hits mostly inhibitors. 420,000 tested, 12% active; note: nearly all actives have a fitted effect of over 55% in size
#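 Chicken DT40 Tdp1-/- cells stably complemented with human TDP1 were seeded at 400 cells/well in medium containing 20 nM camptothecin, exposed to pin-transferred compounds, and grown at 37 °C for at least 48 hr. Viability was read as ATP luminescence.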
# KB-V1 cytotox = KB-V1 MDR subline cytotoxicity; Potency, µM (highest dose often 46.1 µM), actives largely listed as cytotoxic; AID 1347076; 400,000 tested, 3.4% active; KB-V1 MDR cells viability, CellTiter-Glo, 72 h; note: nearly all actives have a fitted effect of over 60% in size
#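 Compound-treated KB-V1 multidrug-resistant cells, 72 h, 37 degrees C; viability by CellTiter-Glo. Fitted qHTS curves give the values.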
# Hits are given with their value; - = inactive; ? = inconclusive; . = no result shown; [ ] = remark or other dose. Calls come from the whole dose curve; as a rule, active = well fitted curve in the direction sought with a large enough effect; inconclusive = small, poorly fitted or top-dose-only effect, or another doubt; inactive = no such curve, though single readings can be large; an effect the other way counts as inactive or inconclusive.
SMILES,KB-3-1 cytotox,HT1080 IDH1KD tx,HT1080-NT tox,DT40 TDP1 no CPT,TDP1 cell CPT,KB-V1 cytotox
COc1ccc(NC(=O)CSc2nnnn2C2CCCC2)c(OC)c1,-,-,-,-,-,?
Cc1ccc(C)c(NS(=O)(=O)c2cc3c4c(c2)CC(=O)N4CCC3)c1,-,-,-,-,?,-
COc1cc(OC)c2c(=O)c(OC)c(-c3ccc(OC)c(OC)c3)oc2c1,-,-,-,?,?,-
COCCn1c(=NC(=O)/C=C/c2cccs2)sc2cc(NC(C)=O)ccc21,-,-,-,23µM,?,?
COc1ccc(CCNC(=O)C(C)n2nc(C)c3sc4ccccc4c3c2=O)cc1OC (configuration not stated),-,.,.,18µM,15µM,-
COc1cc(CCNC(=O)c2ccc3c(c2)c(C)c(C)n3Cc2cccc(C)c2)cc(OC)c1OC,-,.,.,5.17µM,7.31µM,-
CCc1ccccc1S(=O)(=O)Cc1ccc(C(=O)NCc2cccs2)o1,-,-,-,?,18.4µM,-
COc1cccc(CN(C)C(=O)c2ccc(S(=O)(=O)Nc3ccccc3C)cc2)c1OC,-,-,-,-,-,-
Cc1cccc(-c2nc(=S)c3c(n2Cc2ccco2)CCCC3)c1,-,-,-,?,20.6µM,-
O=C(NCCC1CCCCN1S(=O)(=O)c1ccc(F)cc1)C(=O)Nc1ccccc1F (configuration not stated),-,-,-,25.9µM,?,-
CCCc1nc2sc3c(=O)n(N)cnc3c2c2c1CCCC2,-,-,-,9.2µM,12µM,?
COc1ccc(-n2cc(C(=O)O)c3ccccc3c2=O)cc1,-,-,-,-,-,-
CC(C)NC(=O)N(C)C[C@@H]1Oc2ccc(NC(=O)CCN3CCOCC3)cc2CC(=O)N([C@@H](C)CO)C[C@@H]1C,-,-,-,-,-,-
COc1ccc(S(=O)(=O)c2nnn(-c3ccccc3Cl)c2N)cc1,-,-,-,-,-,?
Cc1ccccc1-n1c(SCC(=O)c2c(N)n(C)c(=O)n(C)c2=O)nc2sc3c(c2c1=O)CCCC3,?,-,-,23µM,18µM,23µM
CCc1ccccc1NC(=O)Cn1c(=O)n(-c2ccc(C)cc2)c(=O)c2cc(OC)c(OC)cc21,-,.,.,-,-,-
O=C(CNC(=O)c1sc2ccccc2c1Cl)NCc1cccc(C(F)(F)F)c1,-,-,-,-,-,-
Cn1c(C(=O)NCc2ccc3c(c2)OCO3)cc2sccc21,-,-,-,-,-,16µM
CCCCC1CC1C(=O)Nc1ccc(OC)c(OC)c1 (configuration not stated),-,-,-[9.24 µM],-,?,-
CN(C)c1ccc(/C=C/c2ccc3cc(F)ccc3n2)cc1,-,.,.,10µM,?,-
Cc1cc(NC(=O)CSc2nc(C3CCCCC3)nc3ccccc23)no1,?,-[9.24 µM],-,?,?,-
CC(=O)NCCNc1nc(NC(C)C)nc2cc(-c3ccccc3)sc12,-,-,-,?,23.1µM,-
COc1cc(C(C[N+](=O)[O-])c2c(C)cc3ccccn23)ccc1O (configuration not stated),?,9.2µM,?,13µM,8.2µM,?
COc1ccc(Cl)cc1NC(=O)Cn1cnc2sc(C)c(S(=O)(=O)N3CCN(c4ccccc4OC)CC3)c2c1=O,-,.,.,7.3µM,7.3µM,-
COc1ccc(NC2=C(c3ccc(C(F)(F)F)cc3)C(=O)c3ccccc32)cc1,-,.,.,?,?,-
SMILES,KB-3-1 cytotox,HT1080 IDH1KD tx,HT1080-NT tox,DT40 TDP1 no CPT,TDP1 cell CPT,KB-V1 cytotox
Cc1ccccc1S(=O)(=O)Cc1ccc(C(=O)NCc2ccc(F)cc2)o1,-,-,-,?,?,-
Cc1cc(-n2c(C)cc(C(=O)CSc3nncn3C(C)C)c2C)no1,-,-,-,?,?,-
CCCCSc1nc2sc3c(c2c(=O)n1-c1ccc(C)cc1)CCN(C)C3,?,?,?,15µM,16µM,-
NC(=O)C1CCN(c2ncc(-c3ccc4c(c3)OCCO4)s2)CC1,-,.,.,.,.,-
O=C(Nc1ccc(-c2nc3ccccc3[nH]2)cc1)c1ccc(-c2ccccc2)cc1,-,.,.,.,.,-
O=c1cnc2cnc(Oc3cccc(Cl)c3)nc2n1Cc1ccc(F)cc1,.,.,.,23.1µM,?,.
COc1cccc(C2/C(=C(/O)c3ccc4c(c3)CC(C)O4)C(=O)C(=O)N2CCCn2ccnc2)c1 (configuration not stated),-,-,-,-,-,?
CCOc1ccc2nc(SCC(=O)NCc3ccco3)sc2c1,-,-,-,23.1µM,?,?
COc1cccc(-c2nnc3sc(-c4ccco4)nn23)c1,-,-,-,-,-,-
CC(Oc1ccc(Br)cc1)C(=O)O/N=C(\N)c1ccncc1 (configuration not stated),-,-,-,-,-,?
O=C(NCc1cccs1)C1CCCN1S(=O)(=O)c1ccccc1F (configuration not stated),-,-,-,-,-,11.6µM
COc1ccc(CNCc2ccc(C)cc2)c(OC)c1,-,-,-,?,?,-
CCN(C(=O)c1cn(-c2ccc(OC)cc2)c(=O)c2ccccc12)c1cccc(Cl)c1,.,.,.,16.4µM,16.4µM,.
O=C(Nc1ccon1)c1sc2cc(Cl)ccc2c1Cl,-,?,?,-,-,-
COc1ccccc1N(C)S(=O)(=O)c1ccc(C(=O)OCC(=O)N2CCC2)cc1,?,16.4µM,?,?,?,?
CC1CCCN(C(=S)SCC(=O)c2cc(Br)cc(Br)c2O)C1 (configuration not stated),-,-,-,2.9µM,4.1µM,-
COc1cccc(-n2ccnc2SCC(=O)Nc2ccccc2)c1,-,-,-,8.2µM,5.8µM,-
Cc1ccc(NC(=O)COc2ccc(N(C)S(=O)(=O)c3ccc(F)cc3)cc2)cc1,-,-,-,16µM,?,-
COc1cc(C2C3=C(CC(C)(C)CC3=O)OC(N)=C2[N+](=O)[O-])ccc1O (configuration not stated),-,-,-,?,?,-
CCc1ccc(S(=O)(=O)Nc2ccc3oc(C)c(C(=O)OCCOC)c3c2)cc1,-,.,.,?,?,-
COc1ccc(C)cc1N(C(=O)c1ccccc1)c1nc2ccccc2s1,-,-,-,?,-,-
COc1ccc(-n2cc(C(=O)NC(C)c3ccccc3)c3ccccc3c2=O)cc1 (configuration not stated),.,.,.,?,18.4µM,.
COc1cc(-c2nnc3sc(-c4ccncc4)nn23)cc(OC)c1OC,-,-,-,-,?,-
Cc1ccc(COC(=O)c2[nH]c3c(c2C)C(=O)CC(c2ccc(N(C)C)cc2)C3)cc1 (configuration not stated),-,.,.,-,-,-
